# Assay outcomes from PubChem BioAssay.
# VACV E9 pol inh = blocks vaccinia virus processive DNA synthesis; in vitro processive DNA synthesis, absorbance read-out; active compounds read low; 0.94% of 46,000 active; AID 493162; normalized absorbance, % (no concentration beside the values); in the data active means normalized absorbance mostly below about 85%, no sharp cut-off; inactive means mostly above about 86%
# Hits are given with their value; n = inactive; ! = not confirmed by another sample. The sample as a whole holds a higher share of hits than the screen did.
SMILES,VACV E9 pol inh
CC[C@H]1OC(=O)[C@H](C)[C@@H](O[C@H]2C[C@@](C)(OC)[C@@H](O)[C@H](C)O2)[C@H](C)[C@@H](O[C@@H]2O[C@H](C)C[C@H](N(C)C)[C@H]2O)[C@](C)(O)C[C@@H](C)C(=O)[C@H](C)[C@@H](O)[C@]1(C)O,23!
Clc1ncc(CN2CCOCC2)s1,n
C=CCN1C(=O)C(=O)/C(=C(\O)c2ccccc2)C1c1ccc(OC)cc1 (centres undefined),n
Cc1nn(-c2ccccc2)c2sc(C(=O)NC(C)C)cc12,n
Fc1ccc(-c2csnn2)cc1,n
COc1ccc2c(c1)c(C(=O)CSc1ccccc1)c(C)n2C,n
Cc1ccc(Nc2nc(N3CC(C)OC(C)C3)nc3c2cnn3C)cc1Cl (centres undefined),n
O=C(O)CN=Cc1ccccc1O,n
CC1=NN(c2ccccc2)C(c2ccc(OCC(=O)N3CCCC3)cc2)C1 (centres undefined),n
CCc1ccccc1NC(=O)CCNS(=O)(=O)c1ccc2c(c1)CC(C)N2C(C)=O (centres undefined),n
COC(=O)c1sc(=Nc2ccccc2)n(-c2ccccc2)c1C,n
CN(C)c1ccc(N2CC(=O)SC2=NC#N)cc1,n
Cc1nc(N)[nH]c(=O)c1CC(=O)O,n
CC1CCc2nc(SC3CC(=O)C4OCC3O4)nc(C(F)(F)F)c2C1 (centres undefined),n
C=C1c2cccc(O)c2C(O)=C2C(=O)[C@]3(O)C(O)=C(C(N)=O)C(=O)[C@@H](N(C)C)[C@@H]3[C@@H](O)[C@H]12,55.2
O=CN1CCN(CC(O)Cn2c3ccccc3c3ccccc32)CC1 (centres undefined),n
O=c1[nH]c2ccc(S(=O)(=O)NC3CC3)cc2[nH]1,n
CN(C)CCCNc1c2c(nc3ccccc13)CCC2,26.7
Cc1ccnc(SCC(=O)Nc2cccc(C(F)(F)F)c2)n1,n
COc1ccc(-n2c(NN)nc3sc4c(c3c2=O)CCC4)cc1,n
O=C1/C(=C/c2ccc3nccnc3c2)CCC/C1=C\c1ccc2nccnc2c1,n
COC(=O)CNC(c1ccccc1)c1cc(C)ccc1NC(=O)c1ccccc1 (centres undefined),n
CC(C)(C)c1nnc2n1N=C(c1ccc(Br)cc1)CS2,n
O=S1(=O)CCN(OCc2ccc(C(F)(F)F)cc2)CC1,n
CC(=S)/C=C1\Sc2ccccc2N1C,n
SMILES,VACV E9 pol inh
CCC(=O)O[C@H]1[C@H](O[C@@H]2[C@@H](C)[C@H](O[C@H]3C[C@@](C)(OC)[C@@H](O)[C@H](C)O3)[C@@H](C)C(=O)O[C@H](CC)[C@@](C)(O)[C@H](O)[C@@H](C)C(=O)[C@H](C)C[C@@]2(C)O)O[C@H](C)C[C@@H]1N(C)C,n
O=C(O)c1cc(Cl)c(Cl)cc1C(=O)Nc1ccc(Oc2ccccc2)cc1,n
CCCNC(=O)c1ccc(OC)c(OC(=O)c2ccccc2)c1,n
CCCCC(=O)NCc1ccc2[nH]c(C)cc2c1,n
CCC(C)NC(=O)CSc1nc2n[nH]c(C)c2c(=N)n1-c1ccc(Br)cc1 (centres undefined),n
CN1/C(=C\C=C2C(=O)c3ccccc3C2=O)Sc2ccccc21,n
CSC1=NC(=O)/C(=C\c2cccc3ccccc23)S1,72.6
CC(=O)Nc1cc(NC(C)=O)cc(C(F)(F)F)c1,n
COc1ccc2c(c1OC)C(=O)OC2[C@H]1c2c(cc3c(c2OC)OCO3)CCN1C (some centres undefined),n
CSC(=S)NCc1cccs1,n
CCCn1cc(S(=O)(=O)CC(=O)Nc2ccc(C)cc2)c2ccccc21,n
O=C1NC(=O)C(Cc2ccccc2)S1 (centres undefined),79
CCCC(=O)N=c1sc2cc(Cl)ccc2n1CC,n
CC(C)c1ccc([C@@H]2Nc3ccc(C(=O)O)cc3[C@@H]3C=CC[C@@H]32)cc1,23.2
CCc1ccc(Nc2c3c(nc4ccccc24)CCCC3)cc1,n
CCc1cc(C(=O)OC)c(NC(=O)CC2Sc3ccccc3NC2=O)s1 (centres undefined),n
CC(=O)Oc1c(Sc2ccccc2)c(C)nn1-c1ccccc1,76.7
O=C(Cc1ccc(Cl)cc1)c1ccc(Cl)cc1,78.8
O=c1oc2ccccc2cc1-c1nn(-c2ccccc2)cc1C=NCc1ccccc1,n
CCc1ccc(Nc2c3c(nc4ccccc24)CCC3)cc1,n
N#Cc1ccccc1NC(=O)COC(=O)CC1CC2CCC1C2 (centres undefined),n
CN(C)c1ccc(/C=C2\SC(=O)NC2=O)cc1,n
C=CCn1c2ccccc2c2nc3ccccc3nc21,n
Cc1cc(Nc2ccccc2)n2cnnc2n1,n
COc1ccc(N=Cc2ccccc2F)cc1,52.4
SMILES,VACV E9 pol inh
c1ccc(CCn2c3ccccc3c3nc4ccccc4nc32)cc1,n
CCN1/C(=C/c2ccc3cc(C)ccc3[n+]2C)Sc2cc(OC)ccc21,24.5
CCN1CCN(c2cc(C)c3ccc(OC)cc3n2)CC1,n
CC(C)C(=O)Nc1nnc(SCC(=O)Nc2ccccc2)s1,n
COc1ccc(C(=O)Nc2ccc(N3CCOCC3)c(F)c2)cc1,n
Cc1csc(NC(=O)c2sc3cc(F)ccc3c2Cl)n1,n
CCn1cc(C(=O)N(Cc2ccc(N(C)C)cc2)Cc2ccco2)c(=O)c2ccc(C)nc21,n
CCOC(=O)c1oc2ccccc2c1NC(=O)c1ccc(S(=O)(=O)N(C)C)cc1,n
CCC(=O)NCCCc1nc2ccccc2n1Cc1ccccc1,n
COC(=O)c1c(NC(=O)c2ccc(OC)cc2)sc2c1CCN(C)C2,n
Fc1ccc(C2Nc3ccc(OC(F)(F)F)cc3C3C=CCC32)cc1 (centres undefined),n
CC(C(=O)O)N1C(=O)/C(=C/c2cccc3ccccc23)SC1=S (centres undefined),n
CCOc1ccc(NC(=O)CN2C(=O)S/C(=C/c3ccc(Cl)cc3)C2=O)cc1,n
CCOC(=O)[C@@H]1Nc2ccc(C(=O)O)cc2[C@@H]2C=CC[C@H]12,55.9
COc1ccc2c(C)cc3nncn3c2c1,77.7
Cc1[nH]n(-c2ccccc2)c(=O)c1Sc1ccc(Cl)cc1,n
Cc1cc(N)cc2[nH]c(-c3ccc(N)cc3)nc12,60
CN1CCC(N(C)C(=O)c2cc(-c3ccco3)nc3ccccc23)CC1,n
Cc1cc(Br)ccc1NC(=O)CC1CCCCC1,n
COc1cccc(/C(O)=C2\C(=O)C(=O)N(c3ccccn3)C2c2ccccc2)c1 (centres undefined),n
Cc1ccc(S(=O)(=O)CCC(=O)Nc2ccc(C)c(C)c2)cc1,n
CCOC(=O)c1sc(Nc2ccccc2)nc1C,n
Cc1cc(NCc2ccco2)c2ccccc2n1,n
O=C(c1cccc2c1C(=O)N(C1CCCCC1)C2)N1CCN(c2ccc(F)cc2)CC1,n
COC(=O)c1cccnc1SC,n
SMILES,VACV E9 pol inh
O=C(NCc1ccccc1)c1cnc(N2CCCC2)nc1,n
CC1(C)CC2CC(C)(CN2CC(O)COCc2ccccc2F)C1 (centres undefined),n
Cc1nn(-c2ccccc2)c2sc(C(=O)O)cc12,n
CCOc1cccc2sc(NC(=O)CC)nc12,87.3
Cc1cc(Oc2ccccc2)nc(SCc2ccccc2)n1,n
Cc1c(Sc2ccc(Cl)cc2)cnn1C(=O)Nc1cccc(C(F)(F)F)c1,71.4
COc1cc2nc(-n3nc(C)cc3C)n3nc(-c4ccccc4)nc3c2cc1OC,n
Cc1nn(-c2ccccc2)c2sc(C#N)c(N)c12,79.9
CNC(=S)N(Cc1ccc(OC)cc1OC)c1ccc(C(C)(C)C)cc1,n
COc1cc(/C=C2/SC(=O)N(c3ccc(C)cc3)C2=O)ccc1O,n
O=C(O)c1ccc(C2SCC(=O)N2NS(=O)(=O)c2ccc(F)cc2)cc1 (centres undefined),n
Cc1cc(Nc2ccccc2)n(C(C)(C)C)n1,n
COc1cc2cc(C)nc(C)c2cc1OC,68
CC(=O)Nc1ccc2c(c1)C1C=CCC1C(c1cccc(Cl)c1Cl)N2 (centres undefined),n
Cc1ccc(C(=O)NCc2ccc3[nH]c4c(c3c2)CCCC4)cc1C,n
COc1ccc2c(c1)C(O)c1ccccc1CO2 (centres undefined),n
O=C(/C=C/O)c1cccc(OCc2ccc(Cl)cc2Cl)c1,n
